{"source": "PubChem BioAssay (NCATS)", "note": "Records with an inconclusive call do not appear. Where a call stands in place of a potency, no number is given. A number with no mark means an inactive call. The source made the active and inactive calls. The call rests on the fitted dose curve; in most records, active means well fitted cell-killing curve with a large enough effect; inconclusive means small, poorly fitted or top-dose-only effect, or effect the other way; inactive means flat fitted curve, though single readings scatter. Potency means the concentration at half of the fitted maximal effect."}
{"system": "PA-1", "assay": "Primary qHTS to identify gynecologic anti-cancer compounds using libraries of approved drugs and bioactive compounds (AID 1345084); further: nearly all actives have a fitted effect of over 55% in size", "details": "Gynecologic cancer cell panel viability, ATPlite luminescence, 48 h; series mostly up to 57.5 µM", "outline": "(§1)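 Cell viability after 48 h drug treatment, ATPlite luminescence readout; five doses.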"}
{"smiles": "CC(C)(C)[C@H](NC(=O)c1ccc(N)c(Cl)c1)C(=O)N1CCC[C@H]1C(=O)N[C@H](C#N)CC(=O)O", "Potency": "inactive"}
{"smiles": "O=c1cc(N2CCOCC2)nc2c3ccccc3ccn12", "Potency": "inactive"}
{"smiles": "CC(=O)O[C@H]1CC[C@]2(C)[C@H]3CC[C@]4(C)Oc5oc(C)cc(=O)c5C[C@H]4[C@]3(C)CC[C@H]2C1(C)C", "Potency": "inactive"}
{"system": "SKOV3", "assay": "Primary qHTS to identify gynecologic anti-cancer compounds using libraries of approved drugs and bioactive compounds (AID 1345084); further: nearly all actives have a fitted effect of over 55% in size", "details": "Gynecologic cancer cell panel viability, ATPlite luminescence, 48 h; series mostly up to 57.5 µM", "outline": "as §1"}
{"smiles": "CC(=O)O[C@H]1CC(C)(C)CC2[C@]13CO[C@@]21CCC2[C@@]4(C)CC[C@H](O[C@@H]5OC[C@H](O[C@@H]6O[C@H](CO)[C@@H](O)[C@H](O)[C@H]6O[C@@H]6OC[C@@H](O)[C@H](O)[C@H]6O)[C@H](O)[C@H]5O[C@@H]5O[C@H](CO)[C@@H](O)[C@H](O)[C@H]5O)[C@@](C)(CO)C4CC[C@@]2(C)[C@]1(C)C[C@H]3O", "note": "(some centres not stated)", "activity change, negative = cytotoxicity": "-11.7% [at 11.6 µM]"}
{"smiles": "C=C1C(=O)O[C@@H]2[C@H]3C(C)=CC(=O)C3=C(C)[C@@H](OC(=O)/C(C)=C\\C)[C@H](O)[C@@H]12", "Potency": "inactive"}
{"smiles": "CN(C)CCN(Cc1ccc(-c2ccc(CNCCc3ccccc3)cc2)cc1)C(=O)CCC1CCCC1", "Potency": "15.8 µM (active)"}
{"smiles": "CC1(C)CN(C(=O)c2ccc(-c3cccc4nc(NC(=O)C5CC5)nn34)cc2)C1", "Potency": "inactive"}
{"smiles": "Oc1cccc(-c2c3nc(c(-c4cccc(O)c4)c4ccc([nH]4)c(-c4cccc(O)c4)c4nc(c(-c5cccc(O)c5)c5ccc2[nH]5)CC4)C=C3)c1", "Potency": "inactive"}
{"smiles": "CCC(C)C(=O)OC1C(C)C2(O)C(C=C(CO)CC3(O)C(=O)C(C)=CC32)C2C(C)(C)C12OC(=O)C(C)C", "note": "(configuration not stated)", "Potency": "inactive"}
{"smiles": "CCC(C)(OC(C)=O)C(=O)O[C@H]1[C@H](OC(C)=O)[C@]2(CO)[C@H](O)[C@H](O)[C@]3(C)C(=CCC4[C@@]5(C)CC[C@H](O[C@@H]6O[C@H](C(=O)O)[C@@H](O)[C@H](O[C@@H]7OC[C@H](O)[C@H](O[C@@H]8OC[C@H](O)[C@H](O)[C@H]8O)[C@H]7O)[C@H]6O[C@@H]6O[C@H](CO)[C@@H](O)[C@H](O)[C@H]6O)C(C)(C)C5CC[C@]43C)[C@@H]2CC1(C)C", "note": "(some centres not stated)", "activity change, negative = cytotoxicity": "-31.7% [at 6.55 µM]"}
{"smiles": "O=C(c1ccccc1)c1c(O)cc(O)cc1O[C@@H]1O[C@H](CO)[C@@H](O)[C@H](O)[C@H]1O", "Potency": "inactive"}
{"smiles": "CCOC(=O)c1csc(Nc2ccc(Cl)cc2)n1", "Potency": "inactive"}
{"smiles": "FC(F)(F)c1ccccc1-c1cc(C(F)(F)F)c2nc(C3=NOC4(CCCCC4)C3)[nH]c2c1", "Potency": "inactive"}
{"smiles": "Cc1ccc(-c2c(C(=O)CCl)n(CCCO)c3ncnc(N)c23)cc1", "Potency": "inactive"}
{"smiles": "CCn1c(=O)c(-c2ccc(-c3cncs3)cc2Cl)cc2cnc(Nc3ccc(N4CCN(C)CC4)cc3)nc21", "Potency": "inactive"}
{"smiles": "CCNC(=O)C#Cc1ccc2c(C(=Nc3ccc(CN(C)C)cc3)c3ccccc3)c(O)[nH]c2c1", "Potency": "1.41 µM (active)"}
{"smiles": "COc1cc2ncnc(Oc3ccc(CC(=O)Nc4cnn(C(C)C)c4)cc3)c2cc1OC", "Potency": "inactive"}
{"smiles": "O=C(Nc1ccnc(NC(=O)C2CC2)c1)c1c(Cl)cccc1Cl", "Potency": "inactive"}
{"smiles": "CC(C)NC(=O)N1CC[C@H](N=C2Nc3cc(F)ccc3N(CC(F)F)c3ccc(Cl)cc32)C1", "activity change, negative = cytotoxicity": "18.3% [at 11.6 µM]"}
{"smiles": "CC(C)c1cccc(C(C)C)c1NC(=O)Nc1ccc(Sc2ccc([N+](=O)[O-])cc2)cc1", "Potency": "inactive"}
{"smiles": "C=C1CC[C@@H]2[C@](C)(CO)[C@H](O)CC[C@@]2(C)[C@@H]1CC(=O)C1=CCOC1=O", "Potency": "inactive"}
{"smiles": "CC(=O)O[C@H]1CC[C@]2(C)[C@H]3CC[C@]4(C)Oc5oc(C)cc(=O)c5C[C@H]4[C@]3(C)CC[C@H]2C1(C)C", "Potency": "inactive"}
